The list is not random: actives were taken first. Their share in the collection is about 6.9%.
BAZ2B inh – inhibitors of human BAZ2B bromodomain | Q9UIF8 | AlphaScreen BAZ2B-H3K14Ac peptide displacement | 360,000 compounds, 4.4% hits | AID 504333 | Potency, µM (series often up to 114 µM), most hits filed as inhibitors; note: nearly all actives have a fitted effect of over 60% in size
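Compounds, titrated to a top concentration of 110 uM, were incubated 30 min at room temperature with preformed BAZ2B/acetyl-K14 H3 peptide complex (50 nM each). Proximity signal was measured by AlphaScreen after 20 min with beads.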
PLK1 PBD inh – blocks phosphopeptide binding to human PLK1 polo-box domain | Potency, µM, actives largely listed as inhibitors | AID 720504 | Plk1 PBD binding of FITC phosphopeptide, fluorescence polarization | 360,000 compounds, 2.8% hits | P53350; note: series mostly up to about 57 µM; nearly all actives have a fitted effect of over 65% in size
Target sequence (P53350 whole entry, looked up, the tested form may be a part): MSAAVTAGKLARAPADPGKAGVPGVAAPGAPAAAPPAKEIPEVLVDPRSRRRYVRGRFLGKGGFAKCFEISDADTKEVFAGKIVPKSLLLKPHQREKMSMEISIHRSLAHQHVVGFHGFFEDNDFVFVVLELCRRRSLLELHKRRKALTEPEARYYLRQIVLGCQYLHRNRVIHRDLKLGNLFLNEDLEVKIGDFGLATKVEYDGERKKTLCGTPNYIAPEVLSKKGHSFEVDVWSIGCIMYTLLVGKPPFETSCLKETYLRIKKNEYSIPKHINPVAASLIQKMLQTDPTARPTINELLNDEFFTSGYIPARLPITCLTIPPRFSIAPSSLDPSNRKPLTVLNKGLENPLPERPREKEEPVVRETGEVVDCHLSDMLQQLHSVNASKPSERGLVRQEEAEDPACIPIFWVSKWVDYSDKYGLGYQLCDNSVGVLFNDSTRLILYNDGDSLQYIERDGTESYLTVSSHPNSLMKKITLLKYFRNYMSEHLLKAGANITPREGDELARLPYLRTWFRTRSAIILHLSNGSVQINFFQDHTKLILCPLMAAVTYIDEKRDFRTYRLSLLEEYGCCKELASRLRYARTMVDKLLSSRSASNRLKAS
HP1b binding inh – blocks HP1-beta chromodomain binding to methylated histone tails; 390,000 compounds, 0.56% hits; Potency, µM (top dose mostly 114 µM), most hits filed as inhibitors; P83916; AlphaScreen HP1-beta / biotin-H3K9me3 peptide binding; note: nearly all actives have a fitted effect of over 70% in size
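HP1-beta protein (50 nM final) preincubated 30 min at room temperature with biotinylated H3(1-18)K9me3 peptide (50 nM) in PBS pH 7.4, 0.01% Tween-20, then compound added for 30 min. AlphaScreen streptavidin donor/nickel chelate acceptor beads (10 ug/mL final), 30 min dark, luminescence read.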
JMJD2A Tudor inh – blocks the human JMJD2A Tudor domain. Potency, µM (doses to about 114 µM), hits mostly inhibitors. AlphaScreen JMJD2A-Tudor / H3K4me3 peptide binding. AID 504339. 390,000 compounds, 4.4% hits. O75164; note: nearly all actives have a fitted effect of over 50% in size
VDR inh – vitamin D3 receptor (human) inhibition; AID 504847; Potency, µM, usual class: inhibitors; 400,000 compounds, 0.93% hits; VDR-SRC2-3 peptide fluorescence polarization, 2 h
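Two reagent solutions held at 4 deg C in the dark were dispensed, compounds pinned at 23 nl, and the mixture incubated 2 h at room temperature. Read-out: fluorescence polarization of VDR–SRC2-3 peptide binding.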
L3MBTL1 inh – L3MBTL1 (human) inhibition | AlphaScreen L3MBTL1–H3K9me1 peptide binding | Potency, µM (titrated, usually from 57.1 µM), usual class: inhibitors | 230,000 compounds, 0.66% hits | AID 485360; note: nearly all actives have a fitted effect of over 60% in size
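Displacement of a biotinylated histone H3(1-15) peptide monomethylated at Lys9 (75 nM) from L3MBTL1 (50 nM) was measured by AlphaScreen after a 30 min room-temperature compound incubation; cefsulodin titration served as intraplate control.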
A number is an active result; . = inactive; ? = inconclusive; / = no result given; [ ] = another dose, or the depositor's remark. Calls come from the whole dose curve; as a rule, active = well fitted curve in the direction sought with a large enough effect; inconclusive = small, poorly fitted or top-dose-only effect, or another doubt; inactive = no such curve, though single readings can be large; an effect the other way counts as inactive or inconclusive.

SMILES | BAZ2B inh | PLK1 PBD inh | HP1b binding inh | JMJD2A Tudor inh | VDR inh | L3MBTL1 inh
COc1ccc(CNc2ncc(-c3ccc(Cl)cc3)n2C)c(OC)c1OC | ? | . | ? | 25µM | . | .
COc1ccc(/C=N/NC(=O)CCSc2nc3ccccc3s2)cc1 | . | 30µM | . | ? | . | .
COCCCn1c(=N)c(C(=O)NCc2ccco2)cc2c(=O)n3cccc(C)c3nc21 | . | / | . | . | . | /
CC1CCCC(C)N1C(=O)COC(=O)CSc1ccc([N+](=O)[O-])cc1 (stereo not drawn) | . | 19µM | . | . | . | .
O=C(O)c1cccc2c1C(=O)c1ccccc1C2=O | / | . | . | . | . | .
CCOC(=O)c1c(C)c(C(=O)NCc2ccco2)c(C)n1Cc1ccccc1 | ? | 26.7µM | . | 35.5µM | ? | .
COc1cc(OC)c2c(c1C(CCN1CCOCC1)c1ccc(N(C)C)cc1)OC(=O)CC2c1ccc(N(C)C)cc1 (stereo not drawn) | 10µM | . | 14.1µM | 6.31µM | . | /
COc1ccc(-c2cc(C(=O)OCc3ccccn3)c3ccccc3n2)cc1 | ? | . | . | 20µM | . | /
O=C(CCC1N=C2c3ccccc3N=C(SCc3ccccc3Cl)N2C1=O)NCc1cccs1 (stereo not drawn) | . | / | . | . | . | /
c1ccc2c3c([nH]c2c1)C(C1CCCCC1)N(Cc1ncc[nH]1)CC3 (stereo not drawn) | ? | . | . | ? | . | .
Cc1cccn2c(=O)c(C=O)c(Sc3ncccn3)nc12 | . | . | . | . | . | .
COCCCNCCOc1ccc(C)cc1[N+](=O)[O-] | ? | . | ? | 1µM | . | .
Cc1nc(-n2nc(C)c(Cc3ccc(Cl)cc3)c2C)sc1C(=O)N1CCCCC1C (stereo not drawn) | . | / | . | . | . | /
CC(=O)Nc1ccc(SCC(=O)Nc2oc(C)c3c(C)n[nH]c(=O)c23)cc1 | . | 19µM | . | . | . | .
COc1ccccc1-c1sc2cc3c(cc2c1-c1ccc(OCCN2CCCCC2)cc1)OCO3 | / | . | . | 11.2µM | . | .
C#CCOc1ccc(/C=C2/C(=O)NN(c3ccc(F)cc3)C2=O)cc1OC | . | 12µM | . | . | . | /
O=C(NC1CCN(C(=S)NCCc2ccccc2)CC1)C1CC1 | ? | . | . | . | . | .
O=C(CNC(=O)c1ccc2n[nH]nc2c1)OC(C(=O)Nc1cc(C(F)(F)F)ccc1Cl)c1ccccc1 (stereo not drawn) | / | / | / | . | / | /
O=C(CNC(=O)c1ccc(Cl)cc1)NCCCn1ccnc1 | 79µM | . | . | . | . | .
CCOC(=O)C1CCCN(c2cc(C)nc3c(-c4ccccc4OC)c(C)nn23)C1 (stereo not drawn) | . | / | . | . | . | /
O=[N+]([O-])c1ccc(Nc2cccc(F)c2)nc1 | . | . | . | . | . | .
O=C(O)c1cc(NC2(c3ccccc3)C(=O)c3ccccc3C2=O)ccc1Cl | . | / | . | . | . | /
Cc1ccc(OCc2n[nH]c(=S)n2-c2ccccc2)cc1C | . | . | . | . | . | .
COc1cc(F)c(S(=O)(=O)N2CCCN(S(=O)(=O)c3cccc(NC(C)=O)c3)CC2)c(F)c1 | / | / | / | . | / | /
O=S(=O)(c1ccccc1)c1nc(-c2ccccc2)oc1N1CCCCC1 | ? | . | . | ? | ? | /
SMILES | BAZ2B inh | PLK1 PBD inh | HP1b binding inh | JMJD2A Tudor inh | VDR inh | L3MBTL1 inh
Cc1nc(Oc2ccc(F)cc2Cl)c2oc3ccccc3c2n1 | . | / | . | . | . | /
CCCC[P+](CCCC)(CCCC)Cc1ccc(NC(=O)[C@@H](Cc2ccc3ccccc3c2)NC(=NC2CCCCC2)NC2CCCCC2)cc1 | / | / | / | / | . | /
CC(C)c1ccc(/C=C/C2=NNC(=O)CC2)cc1 | . | 9.5µM | ? | .[11.4 µM] | ? | .
O=C(CN1CC(=O)Oc2ccccc21)NCc1ccco1 | 44.7µM | . | . | .[11.4 µM] | . | .
O=C(c1cccc(OC2CCN(Cc3ccc(F)cc3)CC2)c1)N1CCCC1 | . | 21.2µM | . | . | . | /
COc1ccccc1NC(=O)CCNS(=O)(=O)c1ccc2[nH]c(=O)oc2c1 | . | 30µM | . | 35µM | ? | /
COc1cc(Cl)c(NS(=O)(=O)c2c(C(=O)N3CCCC3)c(C)n(C)c2C)c(OC)c1 | . | 26.7µM | . | ? | . | /
O=C(NC(=S)Nc1ccc(N2CCOCC2)cc1)c1cccc(Cl)c1Cl | ? | . | . | . | . | /
OCC[C@@H]1C[C@H](O)[C@@H](O)[C@@]2(OCCc3cc(Cl)ccc32)O1 | / | . | / | / | / | /
S=C(NN=Cc1ccccn1)N(Cc1ccccn1)Cc1ccccn1 | / | . | ? | 20µM | . | /
COc1ccc(N=Nc2n(C)c3ccccc3[n+]2C)cc1 | 40µM | / | / | / | / | .
O=[N+]([O-])c1cc(/C=N/O)ccc1Oc1cccc(Cl)c1 | ? | . | . | ? | . | .
COC(=O)c1ccc(OC(C)C(=O)c2ccc(C)cc2)cc1 (stereo not drawn) | . | . | . | . | . | .
O=C(NC(=S)Nc1ccccc1C(=O)O)c1cncc(Br)c1 | . | 9.5µM | ? | ? | 50µM | .
C/C(=N/Nc1ncc(Br)cn1)c1ccc(Br)cc1 | . | 4.7µM | . | ? | ? | .
COc1ccccc1Nc1nc(N)nc(CN2CCC(C)CC2)n1 | . | . | . | ? | . | /
CC(C)(C)c1onc(OCP(=O)(O)O)c1CC(N)C(=O)O (stereo not drawn) | / | / | / | / | . | /
Cc1ccc(S(=O)(=O)c2nc(-c3ccccc3)oc2N2CCC(C(N)=O)CC2)cc1 | ? | . | . | . | . | /
O=[N+]([O-])c1cccc(-c2csc(N/N=C/c3cccc(O)c3)n2)c1 | ? | . | 45µM | 56µM | . | /
COc1cc2nc(NCc3ccc(C)cc3)n3nc(-c4ccccc4)nc3c2cc1OC | . | / | . | . | . | /
CCOc1ccc(-c2c(C(=O)N/N=C/c3cccnc3)nnn2-c2nonc2N)cc1 | ? | . | . | . | . | /
NNC(=O)c1cc2c(s1)CCCCCC2 | . | . | . | . | ? | .
Cc1ccc(CNC(=O)CSCc2cccc(F)c2)cc1 | / | 21.2µM | . | 50.1µM | ? | /
O=C(CC1NCCNC1=O)Nc1ccc(F)c(Cl)c1 (stereo not drawn) | . | / | . | . | . | /
O=Nc1ccc2oc(=O)ccc2c1 | / | / | / | / | 13µM | /
O=S(=O)(c1ccccc1)N1CCN(Cc2ccccc2)CC1 | . | . | . | . | . | .
CCN(CC)S(=O)(=O)c1cc(-c2onc(C)c2C)ccc1OC | . | / | . | . | . | /
COc1cc(C2Nc3cc(Cl)c(S(N)(=O)=O)cc3S(=O)(=O)N2)ccc1OCc1ccccc1 (stereo not drawn) | . | 24µM | ? | .[11.4 µM] | . | /
O=C(Nc1nc(-c2cccs2)cs1)c1cc2ccccc2oc1=O | . | / | / | / | / | .

Bioassay records: PubChem, National Center for Advancing Translational Sciences (NCATS)
